# According to the supplement of paper PMC10849652:
# Targets with a hit are over-represented here; the source holds about 8,800 in all. About 0.5% of all pairs of compound and target were hits. Unmarked numbers belong to inactive results.
# Experiments:
# Test in all cases: log2 fold change, soluble protein after heating vs DMSO (PISA); higher = thermal stabilisation; K562 lysate, 10 uM; active = over 0.2 and 3.5 SD of the protein, either way, in both replicates (recomputed)
# [1] = compound: Cc1cn(-c2cc(NC(=O)c3ccc(C)c(Nc4nccc(-c5cccnc5)n4)c3)cc(C(F)(F)F)c2)cn1 [nilotinib]
# Summary of the method: (§1)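 Pellets of K562 cells were dounce-homogenised in PBS pH 7.4 with 1 mM MgCl2, and the crude extract was held at 1 mg/mL protein for a 30 min treatment with 10 μM compound. Aliquots were heated for 3 min over 48°C-58°C and pooled before NP-40 was added to 0.5% at 4°C. The supernatant from 21,000xg for 90 min was quantified by TMTpro 16plex LC-MS/MS with channel sums equalised. Values are reported from duplicates as log-two fold change in thermal stability relative to solvent controls.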
# [2] = compound: Cc1nc(Nc2n[nH]c3c2CN(C(=O)N[C@H](CN(C)C)c2ccccc2)C3(C)C)c2sccc2n1
# Summary of the method: as §1
# [3] = compound: Cc1nc(Nc2ncc(C(=O)Nc3c(C)cccc3Cl)s2)cc(N2CCN(CCO)CC2)n1 [dasatinib]
# Summary of the method: as §1
# [4] = compound: Cc1ncc(-c2ccnc(Nc3ccc(S(C)(=O)=O)cc3)n2)n1C(C)C
# Summary of the method: as §1
# [5] = compound: Cn1cc(-c2ccc3c(c2)CCN3C(=O)Cc2cccc(C(F)(F)F)c2)c2c(N)ncnc21
# Summary of the method: as §1
# [6] = compound: Cn1cc(CNCC2CCN(c3ncc(C(=O)NO)cn3)CC2)c2ccccc21 [quisinostat]
# Summary of the method: as §1
# [7] = compound: Cn1cncc1[C@@](N)(c1ccc(Cl)cc1)c1ccc2c(c1)c(-c1cccc(Cl)c1)cc(=O)n2C [tipifarnib]
# Summary of the method: as §1
# [8] = compound: NC(=O)Nc1cc(-c2cccc(F)c2)sc1C(=O)N[C@H]1CCCNC1
# Summary of the method: as §1
# [9] = compound: NC(=O)c1cnc(N[C@@H]2CCCC[C@@H]2N)nc1Nc1cccc(-n2nccn2)c1
# Summary of the method: as §1
# [10] = compound: NC1(c2ccc(-c3nc4ccn5c(=O)[nH]nc5c4cc3-c3ccccc3)cc2)CCC1
# Summary of the method: as §1
# [11] = compound: NCC(=O)Nc1ccc(-n2nc(C(F)(F)F)cc2-c2ccc3c(ccc4ccccc43)c2)cc1
# Summary of the method: as §1
# [12] = compound: O=C(CCCCCCC(=O)Nc1ccccc1)NO [vorinostat]
# Summary of the method: as §1
# [13] = compound: O=C(O)c1ccc2c(c1)nc(Nc1cccc(Cl)c1)c1ccncc12 [silmitasertib]
# Summary of the method: as §1
# [14] = compound: O=C1NC(=O)C(c2cnc3ccccn23)=C1c1cn2c3c(cc(F)cc13)CN(C(=O)N1CCCCC1)CC2
# Summary of the method: as §1
# [15] = compound: c1cn2cc(-c3ccc4cn[nH]c4c3)nc(Nc3ccc(N4CCOCC4)cc3)c2n1 [entospletinib]
# Summary of the method: as §1
# Chain of UniProt Q8TB52 (Q8TB52 whole entry, looked up): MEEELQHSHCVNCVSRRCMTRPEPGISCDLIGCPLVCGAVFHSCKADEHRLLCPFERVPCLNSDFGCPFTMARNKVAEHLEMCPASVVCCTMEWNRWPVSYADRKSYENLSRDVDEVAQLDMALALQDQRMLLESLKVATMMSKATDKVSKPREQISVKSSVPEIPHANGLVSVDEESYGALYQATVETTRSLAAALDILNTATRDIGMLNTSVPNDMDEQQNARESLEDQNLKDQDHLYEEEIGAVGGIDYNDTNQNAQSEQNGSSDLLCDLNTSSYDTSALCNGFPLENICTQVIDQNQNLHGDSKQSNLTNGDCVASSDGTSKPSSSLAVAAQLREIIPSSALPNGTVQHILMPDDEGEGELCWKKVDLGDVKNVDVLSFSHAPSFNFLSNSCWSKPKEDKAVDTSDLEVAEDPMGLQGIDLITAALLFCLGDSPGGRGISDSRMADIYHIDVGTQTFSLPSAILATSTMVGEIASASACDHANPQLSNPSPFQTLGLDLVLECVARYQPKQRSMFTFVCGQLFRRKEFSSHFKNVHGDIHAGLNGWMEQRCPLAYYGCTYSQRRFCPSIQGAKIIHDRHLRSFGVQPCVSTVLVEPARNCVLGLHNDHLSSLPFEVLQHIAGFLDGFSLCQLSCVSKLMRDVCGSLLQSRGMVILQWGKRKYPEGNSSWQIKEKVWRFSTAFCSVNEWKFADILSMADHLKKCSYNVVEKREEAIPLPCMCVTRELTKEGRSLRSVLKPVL
# Chain of UniProt Q13011 (Q13011 whole entry, looked up): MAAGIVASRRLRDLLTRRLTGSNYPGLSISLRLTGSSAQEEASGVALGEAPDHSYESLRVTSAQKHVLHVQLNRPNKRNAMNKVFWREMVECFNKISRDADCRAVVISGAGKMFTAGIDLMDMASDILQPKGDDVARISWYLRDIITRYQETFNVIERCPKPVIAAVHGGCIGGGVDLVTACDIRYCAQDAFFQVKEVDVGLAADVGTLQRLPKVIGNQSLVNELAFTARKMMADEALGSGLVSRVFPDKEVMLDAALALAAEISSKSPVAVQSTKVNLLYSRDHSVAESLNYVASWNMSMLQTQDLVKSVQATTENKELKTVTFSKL
# Chain of UniProt O00471 (O00471 whole entry, looked up): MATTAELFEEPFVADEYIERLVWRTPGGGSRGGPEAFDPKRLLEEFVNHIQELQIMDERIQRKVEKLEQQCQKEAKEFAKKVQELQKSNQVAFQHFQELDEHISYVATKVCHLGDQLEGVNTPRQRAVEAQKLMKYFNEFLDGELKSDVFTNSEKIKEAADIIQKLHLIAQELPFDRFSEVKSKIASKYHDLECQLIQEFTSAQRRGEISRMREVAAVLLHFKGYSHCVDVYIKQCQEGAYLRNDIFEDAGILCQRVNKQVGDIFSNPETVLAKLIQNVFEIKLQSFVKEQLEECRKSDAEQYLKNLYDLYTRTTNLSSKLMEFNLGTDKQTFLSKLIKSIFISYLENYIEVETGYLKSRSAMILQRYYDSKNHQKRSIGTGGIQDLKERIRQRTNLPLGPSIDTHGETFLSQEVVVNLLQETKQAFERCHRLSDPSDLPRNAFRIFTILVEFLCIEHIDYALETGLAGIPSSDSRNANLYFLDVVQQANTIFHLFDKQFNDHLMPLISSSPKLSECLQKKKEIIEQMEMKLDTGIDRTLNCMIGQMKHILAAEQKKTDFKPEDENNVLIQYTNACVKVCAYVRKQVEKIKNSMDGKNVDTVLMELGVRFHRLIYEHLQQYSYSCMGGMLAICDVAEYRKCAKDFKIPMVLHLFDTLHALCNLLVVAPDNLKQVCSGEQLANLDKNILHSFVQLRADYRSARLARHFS
# Chain of UniProt O75477 (O75477 whole entry, looked up): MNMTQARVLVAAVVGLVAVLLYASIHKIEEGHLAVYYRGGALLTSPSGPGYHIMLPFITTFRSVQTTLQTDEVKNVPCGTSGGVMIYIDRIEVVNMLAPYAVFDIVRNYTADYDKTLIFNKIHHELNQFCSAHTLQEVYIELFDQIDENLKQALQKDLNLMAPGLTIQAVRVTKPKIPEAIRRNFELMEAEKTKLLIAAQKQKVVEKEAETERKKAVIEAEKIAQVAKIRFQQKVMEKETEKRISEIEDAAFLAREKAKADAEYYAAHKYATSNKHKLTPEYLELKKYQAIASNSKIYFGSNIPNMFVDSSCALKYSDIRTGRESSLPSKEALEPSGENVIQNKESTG
# Chain of UniProt Q9NYY8 (Q9NYY8 whole entry, looked up): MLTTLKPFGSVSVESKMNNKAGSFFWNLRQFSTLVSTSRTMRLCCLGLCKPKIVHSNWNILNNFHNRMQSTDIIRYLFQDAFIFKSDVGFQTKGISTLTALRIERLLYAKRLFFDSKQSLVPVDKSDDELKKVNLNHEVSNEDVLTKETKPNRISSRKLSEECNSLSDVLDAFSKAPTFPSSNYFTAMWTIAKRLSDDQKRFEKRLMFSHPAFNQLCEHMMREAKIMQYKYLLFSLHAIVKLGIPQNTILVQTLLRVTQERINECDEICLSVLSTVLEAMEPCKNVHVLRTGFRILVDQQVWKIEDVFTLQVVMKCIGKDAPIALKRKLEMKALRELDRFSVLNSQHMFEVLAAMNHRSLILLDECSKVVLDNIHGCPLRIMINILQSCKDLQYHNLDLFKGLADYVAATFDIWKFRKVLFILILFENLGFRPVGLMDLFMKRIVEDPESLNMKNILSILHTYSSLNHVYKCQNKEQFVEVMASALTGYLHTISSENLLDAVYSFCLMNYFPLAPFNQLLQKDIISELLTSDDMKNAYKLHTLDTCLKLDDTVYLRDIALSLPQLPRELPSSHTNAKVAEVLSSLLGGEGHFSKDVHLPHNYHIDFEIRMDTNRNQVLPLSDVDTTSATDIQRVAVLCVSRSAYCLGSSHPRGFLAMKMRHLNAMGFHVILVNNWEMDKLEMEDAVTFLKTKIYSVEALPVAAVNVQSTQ
# Chain of UniProt P57678 (P57678 whole entry, looked up): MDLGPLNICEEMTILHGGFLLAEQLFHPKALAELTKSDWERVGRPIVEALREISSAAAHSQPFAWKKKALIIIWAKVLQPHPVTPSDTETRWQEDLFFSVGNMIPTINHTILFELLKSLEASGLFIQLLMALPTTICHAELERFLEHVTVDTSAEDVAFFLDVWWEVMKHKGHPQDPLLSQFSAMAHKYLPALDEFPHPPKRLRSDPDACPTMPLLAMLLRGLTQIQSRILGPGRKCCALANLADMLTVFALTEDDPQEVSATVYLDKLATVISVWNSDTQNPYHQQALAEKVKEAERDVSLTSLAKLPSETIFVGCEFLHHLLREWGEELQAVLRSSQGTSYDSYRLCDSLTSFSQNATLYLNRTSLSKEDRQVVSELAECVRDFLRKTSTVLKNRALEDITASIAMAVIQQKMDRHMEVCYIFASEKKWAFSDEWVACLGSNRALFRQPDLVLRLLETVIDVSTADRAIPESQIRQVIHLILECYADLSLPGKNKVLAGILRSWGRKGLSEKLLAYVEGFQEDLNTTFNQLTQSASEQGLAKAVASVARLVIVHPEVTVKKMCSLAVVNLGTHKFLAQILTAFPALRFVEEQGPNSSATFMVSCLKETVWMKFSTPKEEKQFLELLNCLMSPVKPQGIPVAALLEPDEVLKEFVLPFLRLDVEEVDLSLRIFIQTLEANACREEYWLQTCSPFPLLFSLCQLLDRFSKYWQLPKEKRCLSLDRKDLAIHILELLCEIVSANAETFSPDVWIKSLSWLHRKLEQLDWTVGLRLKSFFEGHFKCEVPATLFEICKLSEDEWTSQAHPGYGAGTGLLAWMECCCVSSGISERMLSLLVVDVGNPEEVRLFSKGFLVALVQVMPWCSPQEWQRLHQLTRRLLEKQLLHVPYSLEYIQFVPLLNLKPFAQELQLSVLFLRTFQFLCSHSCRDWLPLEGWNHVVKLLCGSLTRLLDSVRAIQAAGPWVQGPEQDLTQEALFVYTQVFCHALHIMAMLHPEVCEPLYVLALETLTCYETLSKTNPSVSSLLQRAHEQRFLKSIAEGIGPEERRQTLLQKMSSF
# Chain of UniProt Q9Y5Q0 (Q9Y5Q0 whole entry, looked up): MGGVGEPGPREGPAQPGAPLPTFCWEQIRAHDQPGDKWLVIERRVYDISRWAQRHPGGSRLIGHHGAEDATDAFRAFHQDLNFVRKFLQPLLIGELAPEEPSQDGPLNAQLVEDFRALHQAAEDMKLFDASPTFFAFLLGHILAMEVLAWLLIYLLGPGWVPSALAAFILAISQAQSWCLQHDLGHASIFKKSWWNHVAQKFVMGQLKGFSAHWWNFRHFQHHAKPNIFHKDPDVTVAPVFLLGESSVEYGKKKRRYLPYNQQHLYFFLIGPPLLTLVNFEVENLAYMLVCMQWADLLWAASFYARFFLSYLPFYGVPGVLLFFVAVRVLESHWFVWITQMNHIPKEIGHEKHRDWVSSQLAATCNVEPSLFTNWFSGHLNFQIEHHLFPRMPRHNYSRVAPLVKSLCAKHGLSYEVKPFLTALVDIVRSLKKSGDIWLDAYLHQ
# Chain of UniProt Q6PIW4 (Q6PIW4 whole entry, looked up): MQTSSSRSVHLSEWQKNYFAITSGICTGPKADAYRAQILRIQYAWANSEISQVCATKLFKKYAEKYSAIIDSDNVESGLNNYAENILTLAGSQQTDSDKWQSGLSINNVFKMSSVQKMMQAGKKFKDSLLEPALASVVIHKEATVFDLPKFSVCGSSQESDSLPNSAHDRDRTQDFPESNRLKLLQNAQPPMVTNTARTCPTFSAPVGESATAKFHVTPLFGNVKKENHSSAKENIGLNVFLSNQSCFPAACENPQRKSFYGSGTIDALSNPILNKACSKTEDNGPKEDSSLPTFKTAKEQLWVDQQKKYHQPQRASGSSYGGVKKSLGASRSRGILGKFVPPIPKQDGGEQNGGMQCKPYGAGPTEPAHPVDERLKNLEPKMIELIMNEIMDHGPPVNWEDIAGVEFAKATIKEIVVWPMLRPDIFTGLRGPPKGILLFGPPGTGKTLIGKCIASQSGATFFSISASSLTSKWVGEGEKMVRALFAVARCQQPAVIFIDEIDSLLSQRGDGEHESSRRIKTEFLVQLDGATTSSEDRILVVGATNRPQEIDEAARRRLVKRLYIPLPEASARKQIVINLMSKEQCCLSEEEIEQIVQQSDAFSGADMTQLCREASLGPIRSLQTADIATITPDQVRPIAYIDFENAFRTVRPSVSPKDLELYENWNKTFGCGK
Target,log2 fold change [1],log2 fold change [2],log2 fold change [3],log2 fold change [4],log2 fold change [5],log2 fold change [6],log2 fold change [7],log2 fold change [8],log2 fold change [9],log2 fold change [10],log2 fold change [11],log2 fold change [12],log2 fold change [13],log2 fold change [14],log2 fold change [15]
GAPDH (UniProt P04406),0.045,-0.026,-0.001,-0.023,0,0.114,0.042,0,-0.019,0.018,0,0.309 (active),-0.033,0.014,0.003
FIGNL1 (UniProt Q6PIW4),-0.011,0.037,-0.101,0.054,0.068,-0.08,-0.044,0.035,-0.02,-0.035,-0.016,-0.484 (active),0.045,0,0.05
ERLIN1 (UniProt O75477),0.011,-0.031,-0.01,-0.034,0.033,0.107,0.049,-0.047,-0.009,0.035,-0.07,0.063,0.064,0.03,0.023
GEMIN2 (UniProt O14893),-0.019,0.014,-0.03,0.032,-0.033,0.142,0.059,0.004,-0.039,0.049,0.003,-0.425 (active),0.002,0.04,-0.005
FASTKD2 (UniProt Q9NYY8),-0.019,-0.006,-0.006,0.016,-0.026,-0.027,-0.02,0.049,0.027,0.015,0.008,-0.524 (active),0.044,0.025,0.013
EPRS (UniProt P07814),0.005,-0.002,-0.039,-0.01,0.039,0,0.011,0.039,0.002,-0.026,-0.01,-0.365 (active),0.037,0.009,0.021
EEF1AKNMT (UniProt Q8N6R0),0.006,-0.008,-0.044,-0.011,0.043,-0.093,-0.003,0.045,-0.013,0.01,-0.004,-0.414 (active),0.076,-0.005,0.026
ECH1 (UniProt Q13011),-0.008,-0.019,0.195,-0.003,0.02,-0.008,0.022,0.001,-0.022,0.193,0.041,0.081,-0.026,-0.052,0.022
GALK1 isoform 2 (UniProt P51570),0.01,-0.018,-0.024,-0.014,0.03,-0.051,0.002,0.04,-0.033,-0.006,-0.017,-0.338 (active),0.063,0.023,-0.088
DYNC1I2 isoform 5 (UniProt Q13409),0.029,0.016,0.008,-0.003,0.001,0.023,-0.011,-0.014,-0.008,-0.01,0.009,0.126,0.03,-0.005,-0.007
FNBP1L (UniProt Q5T0N5),-0.076,0.03,-0.131,0.007,-0.051,-0.068,-0.016,0.018,-0.004,0.025,0.001,-0.373 (active),0.102,-0.041,0.017
FBXO30 (UniProt Q8TB52),0.015,-0.032,0.012,0.067,0.02,0.001,0.012,-0.008,-0.017,0.005,-0.01,-0.316 (active),0.042,-0.019,0.013
FREM2 (UniProt Q5SZK8),-0.108,0.041,-0.071,-0.113,-0.014,-0.223,-0.168,0.048,0.059,0.04,0.094,0.048,0.085,-0.11,-0.003
FADS3 (UniProt Q9Y5Q0),-0.091,0.216,0.102,0.166,-0.061,-0.019,-0.081,-0.008,-0.069,0.07,0.21,0.247,-0.126,0.004,-0.185
FARSB (UniProt Q9NSD9),-0.019,-0.005,-0.019,0.006,0.032,-0.001,0.02,0.027,0.002,-0.014,-0.01,0.015,0.013,-0.013,0.011
DUS3L (UniProt Q96G46),0.008,-0.022,-0.019,-0.014,0.004,-0.098,-0.017,0.026,0,-0.021,0.002,-0.08,0.036,-0.007,0.014
FAM98A (UniProt Q8NCA5),-0.045,0.034,-0.034,0.018,-0.022,-0.042,0.009,-0.004,-0.028,-0.014,0.027,-0.558 (active),0.005,0.01,0.006
GEMIN4 (UniProt P57678),-0.001,-0.014,-0.047,-0.001,0.101,-0.056,0.006,0.077,-0.001,-0.097,-0.025,-0.435 (active),0.1,0.019,0.034
EXOC5 (UniProt O00471),0.008,-0.025,-0.063,-0.003,0.047,-0.044,0.006,0.014,0.01,0.002,0.036,-0.293 (active),0.036,0.002,0.025
GBF1 (UniProt Q92538),-0.021,0.02,-0.088,0.027,0.021,-0.04,-0.003,0.054,0.018,-0.034,-0.019,-0.304 (active),0.023,0.043,0.008
EWSR1 isoform 5 (UniProt Q01844),-0.766 (active),0.019,0.004,0.036,-0.049,-0.025,0.082,0.013,-0.002,0.024,0.027,0.036,-0.034,0.006,0.014
